Active and inactive are the calls of the source.
What was measured:
[1] = optical density shifts of acrAB sulA E. coli – strain DRC41, OD650, 48 h, E. coli filamentation inducer project, primary screen (AID 1152); conditions: higher = more signal, called active from +8 up or from −8 down;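 also: E. coli MC1000 strain DRC41 lacking acrAB efflux pump and sulA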
[2] = probe aLefty1 binding on compound microarray – biochemical, small-molecule microarray, 635/667 nm fluorescence, primary screen (AID 1153); conditions: higher = more signal;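 also: score merges spot fluorescence with signal-to-noise ratio from the scanned slide images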
[3] = plasmodial surface anion channel blockers, osmotic lysis – cell-based, P. falciparum Indochina, OD700, 1 h, primary screen (AID 1154); conditions: P. falciparum Indochina infected RBC osmotic lysis, higher = more signal, called active from +8 up or from −8 down
[4] = plasmodial surface anion channel blockers, osmotic lysis – cell-based, P. falciparum Indochina, OD700, 2 h, primary screen (AID 1155);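 also: lysis reports solute entry through the parasite surface anion channel PSAC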; conditions: P. falciparum Indochina infected erythrocytes, higher = more signal, called active from +8 up or from −8 down
[5] = changes in parasitized red cell lysis, either direction – P. falciparum Indochina, OD700, 3 h, PSAC antagonist project, primary screen (AID 1156); conditions: P. falciparum-infected erythrocytes, osmotic lysis, higher = more signal, called active from +8 up or from −8 down
[6] = plasmodial surface anion channel blockers, osmotic lysis – cell-based, P. falciparum Indochina, OD700, 18 h, primary screen (AID 1157); conditions: P. falciparum Indochina infected erythrocytes, osmotic lysis OD700, 18 h; higher = more signal, called active from +8 up or from −8 down
[7] = S6 kinase pathway phospho-S6 level changes – cell-based, A549, cytoblot, luminescence, serum-stimulated, primary screen (AID 1158); conditions: 5 h, higher = more signal;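 also: serum-stimulated A549 lung adenocarcinoma cells; signal is phosphorylated S6 detected by cytoblot immunostaining with HRP secondary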
[8] = biological target: NADPH oxidase 2 (Homo sapiens) (UniProt P04839); assay: compounds shifting NOX2 Amplex Red fluorescence – cell-based, HEK293-NOX2, PMA-stimulated, NOX inhibitor project, primary screen (AID 1159); conditions: 45 min, higher = more signal, called active from +8 up or from −8 down; also: test concentration not given here
Chain of NADPH oxidase 2 (Homo sapiens) (P04839 whole entry, looked up): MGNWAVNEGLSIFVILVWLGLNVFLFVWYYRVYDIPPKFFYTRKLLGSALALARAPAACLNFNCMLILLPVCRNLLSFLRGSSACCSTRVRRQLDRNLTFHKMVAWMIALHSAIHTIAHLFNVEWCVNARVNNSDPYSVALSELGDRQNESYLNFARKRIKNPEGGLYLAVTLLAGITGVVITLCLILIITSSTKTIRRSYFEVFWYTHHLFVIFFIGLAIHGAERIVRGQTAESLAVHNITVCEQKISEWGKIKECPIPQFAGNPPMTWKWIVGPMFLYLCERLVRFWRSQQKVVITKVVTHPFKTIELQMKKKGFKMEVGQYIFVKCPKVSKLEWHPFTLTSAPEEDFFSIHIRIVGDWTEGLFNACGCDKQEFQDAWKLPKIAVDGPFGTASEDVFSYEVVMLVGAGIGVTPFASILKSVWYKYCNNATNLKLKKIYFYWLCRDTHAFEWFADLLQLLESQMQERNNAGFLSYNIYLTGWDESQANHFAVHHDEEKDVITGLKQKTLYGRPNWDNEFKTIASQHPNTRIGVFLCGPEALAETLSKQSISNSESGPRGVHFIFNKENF

[9] = biological target: NADPH oxidase 4 (Homo sapiens) (UniProt Q9NPH5); assay: compounds shifting NOX4 Amplex Red fluorescence – cell-based, HEK293-NOX4, tetracycline-induced, NOX inhibitor project, primary screen (AID 1160); conditions: HEK293-NOX4, Amplex Red H2O2 fluorescence, 45 min; higher = more signal, called active from +8 up or from −8 down
Chain of NADPH oxidase 4 (Homo sapiens) (Q9NPH5 whole entry, looked up): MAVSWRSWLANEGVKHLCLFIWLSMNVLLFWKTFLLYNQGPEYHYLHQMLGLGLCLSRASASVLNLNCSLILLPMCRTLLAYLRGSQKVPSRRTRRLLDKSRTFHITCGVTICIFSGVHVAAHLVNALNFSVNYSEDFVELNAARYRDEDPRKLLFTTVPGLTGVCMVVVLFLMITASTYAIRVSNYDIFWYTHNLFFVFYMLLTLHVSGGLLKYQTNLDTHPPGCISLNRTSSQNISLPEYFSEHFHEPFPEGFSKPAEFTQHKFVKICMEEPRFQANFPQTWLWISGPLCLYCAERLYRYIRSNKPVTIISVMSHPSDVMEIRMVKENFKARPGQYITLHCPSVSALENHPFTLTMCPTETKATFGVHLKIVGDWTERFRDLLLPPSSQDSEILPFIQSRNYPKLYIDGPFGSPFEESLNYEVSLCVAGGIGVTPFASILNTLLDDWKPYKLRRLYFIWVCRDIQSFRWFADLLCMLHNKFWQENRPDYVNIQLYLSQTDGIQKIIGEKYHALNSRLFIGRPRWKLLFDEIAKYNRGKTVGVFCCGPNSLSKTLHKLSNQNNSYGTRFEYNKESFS

[10] = biological target: NADPH oxidase 5 (Homo sapiens) (UniProt Q96PH1); assay: compounds shifting NOX5 Amplex Red fluorescence – cell-based, HEK293-NOX5, NOX inhibitor project, primary screen (AID 1161); conditions: HEK293-NOX5, ionomycin, 45 min, higher = more signal
Chain of NADPH oxidase 5 (Homo sapiens) (Q96PH1 whole entry, looked up): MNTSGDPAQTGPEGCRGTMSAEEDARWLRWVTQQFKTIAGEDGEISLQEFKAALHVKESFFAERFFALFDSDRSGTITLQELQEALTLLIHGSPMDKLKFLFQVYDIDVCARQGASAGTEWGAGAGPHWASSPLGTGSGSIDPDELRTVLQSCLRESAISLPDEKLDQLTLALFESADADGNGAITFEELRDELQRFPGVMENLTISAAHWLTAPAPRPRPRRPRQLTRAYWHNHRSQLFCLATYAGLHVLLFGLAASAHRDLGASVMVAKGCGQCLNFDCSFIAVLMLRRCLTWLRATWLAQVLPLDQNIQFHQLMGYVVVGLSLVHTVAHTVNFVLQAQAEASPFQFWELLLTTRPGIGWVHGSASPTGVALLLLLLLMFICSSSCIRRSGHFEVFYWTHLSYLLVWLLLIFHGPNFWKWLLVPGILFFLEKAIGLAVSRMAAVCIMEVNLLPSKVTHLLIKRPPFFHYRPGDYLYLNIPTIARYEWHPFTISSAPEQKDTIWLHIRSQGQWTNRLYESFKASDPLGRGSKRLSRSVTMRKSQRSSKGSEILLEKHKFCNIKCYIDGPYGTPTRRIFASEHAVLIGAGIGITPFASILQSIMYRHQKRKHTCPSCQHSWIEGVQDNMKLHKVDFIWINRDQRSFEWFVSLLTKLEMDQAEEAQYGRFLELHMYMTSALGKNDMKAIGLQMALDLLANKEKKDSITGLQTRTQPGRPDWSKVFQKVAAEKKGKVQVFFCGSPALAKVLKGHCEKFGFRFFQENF

[11] = compound effects on lung adenocarcinoma cell viability – A549, calcein-AM fluorescence, 48 h, basal, profiling panel (AID 1162); conditions: higher = more signal; also: test concentration not given here
[12] = compound effects on differentiated 3T3-L1 adipocyte viability – cell-based, 3T3-L1 adipocytes, calcein-AM fluorescence, 48 h, basal, profiling panel (AID 1163); conditions: 3T3-L1 adipocytes viability, higher = more signal; also: test concentration not given here
[13] = compound effects on hepatocellular carcinoma cell viability – HepG2, calcein-AM fluorescence, 48 h, basal, profiling panel (AID 1164); conditions: higher = more signal; also: test concentration not given here
[14] = compound effects on multiple myeloma cell viability – MM1S, calcein-AM fluorescence, 48 h, basal, profiling panel (AID 1165); conditions: higher = more signal; also: test concentration not given here
[15] = calcein-AM signal in unstimulated myeloma cells – cell-based, calcein-AM fluorescence, 48 h, PK04 Diversity Set, profiling panel (AID 1166); conditions: RPMI8226 myeloma viability, higher = more signal;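 also: cells grown under basal conditions without added stimulus; test concentration not given here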
[16] = JC-1 mitochondrial signal, unstimulated HepG2 cells – cell-based, JC-1 fluorescence, 24 h, 100 nL compound, profiling panel (AID 1167); conditions: HepG2 mitochondrial potential, higher = more signal; also: test concentration not given here
[17] = JC-1 mitochondrial signal, unstimulated adipocytes – cell-based, JC-1 fluorescence, 3T3-L1 adipocytes, 24 h, 100 nL compound, profiling panel (AID 1168); conditions: JC-1 mitochondrial fluorescence, higher = more signal, called active from +8 up or from −8 down; also: test concentration not given here
[18] = JC-1 mitochondrial signal, unstimulated myeloma cells – cell-based, JC-1 fluorescence, RPMI8226, 24 h, 100 nL compound, profiling panel (AID 1169); conditions: JC-1 mitochondrial potential fluorescence, higher = more signal; also: test concentration not given here
[19] = JC-1 mitochondrial signal, unstimulated MM1S myeloma – cell-based, JC-1 fluorescence, 24 h, 100 nL compound, profiling panel (AID 1170); conditions: MM1S mitochondrial potential, higher = more signal; also: test concentration not given here
[20] = resazurin metabolic signal in A549 cells – cell-based, resazurin fluorescence, 24 h, PK04 Diversity Set, profiling panel (AID 1171); conditions: A549 viability, higher = more signal, called active from +8 up or from −8 down; also: test concentration not given here

Row | SMILES | z-score [1] | composite z-score [2] | z-score [3] | z-score [4] | z-score [5] | z-score [6] | z-score [7] | z-score [8] | z-score [9] | z-score [10] | z-score [11] | z-score [12] | z-score [13] | z-score [14] | z-score [15] | z-score [16] | z-score [17] | z-score [18] | z-score [19] | z-score [20]
1 | [N-]=[N+]=NCc1ccccc1C[C@]1(C(=O)N2CCOCC2)N=C(c2ccc(OCCCO)cc2)O[C@H]1c1ccccc1CN=[N+]=[N-] | 0.341 (inactive) | 1.15 | 17.5 (active) | 3.97 (inactive) | 2.79 (inactive) | 1.15 (inactive) | 1.02 | -0.647 (inactive) | 0.782 (inactive) | 2.13 | 0.869 | 0.577 | 0.74 | -1.47 | -2.29 | 1.24 | 1.04 (inactive) | -1.18 | 0.233 | -0.768 (inactive)
2 | C=CCNC(=O)[C@H]1[C@@H]2C(=O)O[C@@H](c3ccccc3)[C@@H](c3ccccc3)N2[C@@H](c2ccc(O)cc2)[C@]12C(=O)Nc1ccc(C#CC3=CCCCC3)cc12 | -0.164 (inactive) | 0.802 | 1.54 (inactive) | 1.23 (inactive) | -0.355 (inactive) | 1.1 (inactive) | -0.101 | 1.18 (inactive) | 0.676 (inactive) | 1.61 | -0.931 | -0.826 | -0.66 | -3.3 | -4.46 | -0.341 | 0.523 (inactive) | -1.14 | -1.79 | -1.63 (inactive)
3 | NCCCC[C@@H]1NC(=O)[C@H]2C[C@@H](C(=O)O)[C@@H](c3cccc(OCCO)c3)N2C1=O | -1.23 (inactive) | 0.951 | -1.87 (inactive) | -0.195 (inactive) | 0.452 (inactive) | 0.253 (inactive) | -0.993 | 2.14 (inactive) | 0.834 (inactive) | 0.415 | -0.917 | -0.61 | 0.274 | -1.81 | 0.0324 | -2.23 | 0.0425 (inactive) | -0.392 | -0.658 | 0.506 (inactive)
4 | C=CCOC(=O)[C@@H]1[C@H]2C(=O)O[C@H](c3ccccc3)[C@H](c3ccccc3)N2[C@H](c2ccc(OCCOC(=O)[C@H]3C[C@H]4C(=O)NCC(=O)N4[C@H]3c3ccc(O)cc3)cc2)[C@@]12C(=O)Nc1ccc(I)cc12 | -0.707 (inactive) | -0.154 | 8.8 (active) | 2.39 (inactive) | 0.345 (inactive) | 1.16 (inactive) | 0.379 | 0.588 (inactive) | 0.812 (inactive) | 0.711 | -0.441 | -0.105 | 0.273 | -0.172 | -0.0622 | -1.59 | 0.91 (inactive) | -0.772 | -1 | 1.1 (inactive)
5 | CCCCC(O)C1C=CC2C(=O)NC(=O)C2N1Nc1ccc(Cl)cc1Cl (stereo not given) | -1.73 (inactive) | 0.396 | 2.42 (inactive) | 1.53 (inactive) | 0.39 (inactive) | 0.998 (inactive) | -0.787 | -0.461 (inactive) | -5.64 (inactive) | -3.41 | -1.99 | 0.266 | -2.39 | -1.55 | -2.27 | -2.38 | -0.831 (inactive) | -0.64 | 0.724 | -1.99 (inactive)
6 | C[N+](C)(C)CCCCCCNC(=O)[C@@H]1C[C@@H]2C(=O)N[C@@H](Cc3ccccc3)C(=O)N2[C@@H]1c1ccc(O)cc1 | 0.38 (inactive) | 0.286 | 3.42 (inactive) | 0.0655 (inactive) | -0.406 (inactive) | 0.0311 (inactive) | -0.491 | 0.627 (inactive) | 0.203 (inactive) | 0.0921 | -0.428 | -0.482 | 0.223 | 0.337 | -0.0064 | -1.12 | -0.055 (inactive) | -0.862 | -0.401 | 0.47 (inactive)
7 | C#CCN=C(N)N | 0.0764 (inactive) | -0.214 | 0.269 (inactive) | 0.347 (inactive) | -0.765 (inactive) | -0.0065 (inactive) | -0.871 | 0.059 (inactive) | 0.217 (inactive) | -0.0927 | -0.268 | -0.677 | 0.527 | 0.67 | 0.381 | -0.794 | 0.268 (inactive) | -0.574 | -0.922 | 0.0116 (inactive)
8 | CC(C)CNC(=O)[C@@H]1c2ccccc2C(=O)N(Cc2ccccc2)[C@H]1c1ccc(CO)cc1 | -0.603 (inactive) | -0.106 | 1.49 (inactive) | 0.294 (inactive) | 2.44 (inactive) | 0.769 (inactive) | -0.316 | -0.638 (inactive) | -1.24 (inactive) | -3.17 | -0.412 | 0.175 | -0.345 | 0.0234 | 0.65 | 0.508 | -0.526 (inactive) | 0.146 | -0.139 | 0.678 (inactive)
9 | NCCCC[C@@H]1NC(=O)[C@H]2C[C@@H](C(=O)NCc3ccc(F)cc3)[C@@H](c3cccc(OCCO)c3)N2C1=O | -0.405 (inactive) | 0.254 | -0.591 (inactive) | 0.157 (inactive) | -0.805 (inactive) | 0.274 (inactive) | -0.325 | 1.88 (inactive) | 0.647 (inactive) | 0.582 | 0.172 | -0.716 | 1.13 | -0.893 | -0.259 | -2.23 | 0.13 (inactive) | -0.968 | -0.894 | 0.858 (inactive)

From PubChem BioAssay
